“And” between values parts separate entries of the source, which are not always exact repeats. Equal values may be shown once. Records with an inconclusive call do not appear. A structure can be active in one record and inactive in another. The source made the active and inactive calls. The calls were made as follows, unless noted: active = hit-call score of the fitted dose curve at least 0.9, where 1 is the maximum; inactive = score below 0.9.
Columns and labels:
[1] = read-out: Secreted IgG (sIgG), gene 3500; experiment: BSK_BT_sIgG: BioMAP Diversity Plus: BT Assay for Secreted IgG (sIgG) Biomarker Activity (AID 2284226); conditions: primary human B cells with PBMC
Method in brief: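 Cells (B cells with peripheral blood mononuclear cells) are dosed, cultured 24 h, then supernatant IgG is measured by ELISA. DMSO serves as negative control; curves are fitted for signal increase.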

[2] = BSK_BT_Bcell_Proliferation: Viability Assessment in the BioMAP Diversity Plus: BT Assay for B cell Proliferation (AID 2284227); conditions: primary human B cells with PBMC
Method in brief: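 SRB-based protein staining (0.1% SRB after 10% TCA fixation, 560 nm) quantifies proliferation in human B cells co-cultured with PBMC, 72 h post-dosing, with signal gain scored relative to DMSO negative control.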

[3] = read-out: Interleukin 6 (IL6), IL6 (gene 3569); experiment: BSK_BT_xIL6: BioMAP Diversity Plus: BT Assay for Interleukin 6 (IL6) Biomarker Activity (AID 2284228); conditions: primary human B cells with PBMC
Method in brief: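 IL-6 secretion measured (Luminex xMAP) in human primary B cell + PBMC co-culture at 24 h of chemical exposure; DMSO served as negative control and activity baseline, with curves fitted for increase.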

[4] = read-out: Interleukin 17A (IL17A), IL17A (gene 3605); experiment: BSK_BT_xIL17A: BioMAP Diversity Plus: BT Assay for Interleukin 17A (IL17A) Biomarker Activity (AID 2284229); conditions: primary human B cells with PBMC
Method in brief: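 Human primary B cells plus PBMC, treated 24 h with chemicals; supernatant IL-17A quantified on Luminex xMAP beads. Gain of signal over DMSO control scored as activity.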

[5] = read-out: Tumor necrosis factor (Homo sapiens) (UniProt P01375); experiment: BSK_BT_xTNFa: BioMAP Diversity Plus: BT Assay for Tumor necrosis factor alpha (TNF-alpha) Biomarker Activity (AID 2284230); conditions: primary human B cells with PBMC
Method in brief: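 Compounds were added to a B cell plus PBMC co-culture, and after 24 h secreted TNF-alpha was quantified with Luminex xMAP technology, with responses fitted upward from the DMSO control.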

[6] = read-out: Vascular cell adhesion molecule 1 (VCAM1), VCAM1 (gene 7412); experiment: BSK_MyoF_VCAM1: BioMAP Diversity Plus: MyoF Assay for Vascular cell adhesion molecule 1 (VCAM1) Biomarker Activity (AID 2284231); conditions: primary human lung fibroblasts
Method in brief: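 VCAM-1 levels, lung fibroblasts, ELISA, 24 h exposure, increase scored relative to DMSO.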

[7] = CCTE_Mundy_HCI_Cortical_Synap_Neur_Matur_CellBodySpotCount: CCTE's Synaptogenesis and Neurite Maturation Assay in rat cortical cells for Cell Body Spot Count, Mundy Lab (AID 2284223)
Method in brief: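 Chemicals were applied to AraC-treated rat primary cortical cells at DIV 7 and measured at DIV 12. Fixed cells were labelled for MAP2, synaptophysin and nuclei, and high-content imaging gave cell body synaptophysin spot counts per neuron relative to DMSO.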

[8] = CCTE_Mundy_HCI_hNP1_Pro_ResponderAvgInten: CCTE's Proliferation Assay in human neuroprogenitor cells, Mundy Lab (AID 2284224; active = hit-call score of the fitted dose curve at least 0.9, where 1 is the maximum;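 also: human neural progenitor cells hNP1 derived from WA09 embryonic stem cells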)
Method in brief: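 Proliferation read as average intensity of BrdU-positive cells, imaged at 26.25 h post-dosing: chemical exposure started after 40–44 h culture, BrdU during final 4 h, paraformaldehyde fixation. Positive-direction fit relative to DMSO.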

[9] = UKN4_HCS_LUHMES_cell_viability: Viability Assessment in the University of Konstanz (UKN) Leist Lab Neurite Outgrowth Assay in human LUHMES cells (UKN4) (AID 2284232)
Method in brief: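 Cells switched to differentiation medium at day 0, replated on day 2 in medium lacking cAMP and GDNF, and compound-treated once attached. Live staining began 23.5 h later, imaging followed at 24 h.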

[10] = BSK_BT_PBMCCytotoxicity: PBMC Cytotoxicity Assessment in the BioMAP Diversity Plus: BT Assay (AID 2284225); conditions: primary human B cells with PBMC;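 also: PBMC viability measured by Alamar Blue dye reduction fluorescence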
Method in brief: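 Viability by Alamar Blue reduction (6 h, ex/em 546/580 nm) after 90 h culture of SEB/TSST-1-activated PBMC (20 ng/mL each) given compound 1 h before activation. DMSO served as baseline for curve fitting.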

Measured: AC50

Tumor necrosis factor (Homo sapiens), sequence (P01375 whole entry, looked up): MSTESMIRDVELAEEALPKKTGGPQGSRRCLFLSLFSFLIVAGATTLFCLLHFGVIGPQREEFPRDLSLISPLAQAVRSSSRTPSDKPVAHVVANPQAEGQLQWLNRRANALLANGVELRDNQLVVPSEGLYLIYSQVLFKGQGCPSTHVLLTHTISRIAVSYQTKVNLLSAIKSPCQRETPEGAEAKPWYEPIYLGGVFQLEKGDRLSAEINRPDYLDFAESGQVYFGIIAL

O=C(NO)c1ccccc1
active: [3] 4.24 µM | [4] 8.55 µM | [5] 19.2 µM
inactive: [1] | [2] | [6]

C=CC(=C)CC/C=C(\C)CCC=C(C)C
inactive: [1] | [2] | [3] | [4] | [5] | [6]

O=C(O)CCC(F)(F)C(F)(F)C(F)(F)C(F)(F)C(F)(F)F
active: [1] 30 µM | [2] 6.31 µM
inactive: [1] | [2] | [3] | [4] | [5] | [6]

O=S(=O)(O)C(F)(F)C(F)(F)C(F)(F)C(F)(F)C(F)(F)C(F)(F)C(F)(F)C(F)(F)C(F)(F)C(F)(F)F
inactive: [1] | [2] | [3] | [4] | [5] | [6]

O=C1NS(=O)(=O)c2ccccc21
inactive: [7] | [8]

Clc1ccc(Nc2nnc(Cc3ccncc3)c3ccccc23)cc1
inactive: [2] | [4] | [5] | [6]
active: [1] 6.52 µM | [3] 8.4 µM

CC(=O)Nc1ccc(O)cc1
inactive: [7] | [8]

O=C(O)C(F)(F)OC(F)(F)C(F)(F)OC(F)(F)C(F)(F)OC(F)(F)C(F)(F)C(F)(F)C(F)(F)F
active: [1] 42.5 µM and 34.9 µM | [3] 43.1 µM and 52.8 µM | [4] 41.8 µM and 51.3 µM | [5] 48.6 µM and 53.5 µM | [6] 12.5 µM and 12.3 µM
inactive: [2]

Nc1ccn([C@@H]2O[C@H](CO)[C@@H](O)C2O)c(=O)n1 (some centres undefined)
inactive: [7] | [9]
active: [8] 0.0896 µM

O=C(O)CCC(F)(F)C(F)(F)C(F)(F)C(F)(F)C(F)(F)C(F)(F)F
active: [1] 14 µM and 36.7 µM | [5] 36.5 µM
inactive: [1] | [2] | [3] | [4] | [5] | [6]

CCCCCCCCCCCCCCCCCC[N+](C)(C)Cc1ccccc1
active: [1] 0.66 µM | [2] 1.88 µM | [3] 6.37 µM | [4] 0.792 µM | [5] 3.16 µM | [6] 2.72 µM

O=C(CC(=O)C(F)(F)C(F)(F)C(F)(F)F)c1cccs1
active: [1] 19 µM and 20.1 µM | [2] 43 µM and 40.8 µM | [3] 29.8 µM and 22.1 µM | [4] 30 µM and 24.5 µM | [5] 35.6 µM and 39.6 µM
inactive: [8] | [6]

CN(Cc1cnc2nc(N)nc(N)c2n1)c1ccc(C(=O)N[C@@H](CCC(=O)O)C(=O)O)cc1
inactive: [7] | [3] | [4] | [5] | [6]
active: [1] 662 nM and 100 nM | [2] 855 nM and 43.4 nM

OCC(F)(F)C(F)(F)C(F)(F)C(F)(F)C(F)(F)C(F)(F)C(F)(F)C(F)(F)C(F)(F)C(F)(F)C(F)(F)F
active: [2] 174 nM and 835 nM | [4] 0.0554 µM
inactive: [8] | [1] | [3] | [4] | [5] | [6]

CC(C)c1c(C(=O)Nc2ccccc2)c(-c2ccccc2)c(-c2ccc(F)cc2)n1CC[C@@H](O)C[C@@H](O)CC(=O)O
inactive: [8]
active: [7] 4.68 µM

COc1cccc(O)c1
not listed: [7] | [8] | [9]
inactive: all other assays above

O=C(CCCN1CCC(O)(c2ccc(Cl)cc2)CC1)c1ccc(F)cc1
inactive: [7] | [9]

CCCCCc1ccc(O)cc1
active: [1] 20 µM | [6] 26.9 µM
inactive: [2] | [3] | [4] | [5]

O=P(O)(O)CCC(F)(F)C(F)(F)C(F)(F)C(F)(F)C(F)(F)C(F)(F)C(F)(F)C(F)(F)F
active: [2] 30 µM and 53.9 µM | [5] 30 µM
inactive: [1] | [3] | [4] | [5] | [6]

Cc1ccc(N=Nc2c(O)ccc3ccccc23)c(C)c1
inactive: [2] | [3] | [4] | [5] | [6]
active: [1] 10 µM

O=C1OC2(c3ccccc31)c1cc(I)c(O)c(I)c1Oc1c2cc(I)c(O)c1I
active: [6] 9.09 µM
inactive: [1] | [2] | [3] | [4] | [5]

O=C1c2ccc(O)c(O)c2C(=O)c2c(O)ccc(O)c21
inactive: [1] | [2] | [3] | [4] | [5] | [6]

C[C@]12CC[C@@H]3c4ccc(O)cc4CC[C@H]3[C@@H]1C[C@@H](O)[C@@H]2O
inactive: [1] | [2] | [3] | [4] | [5] | [6]

CC[N+](CC)(CC)Cc1ccccc1
inactive: [1] | [2] | [3] | [4] | [5] | [6]

Oc1cc2ccccc2cc1O
inactive: [1] | [2] | [3] | [4] | [5] | [6]

COC1=CC(=O)C[C@@H](C)[C@]12Oc1c(Cl)c(OC)cc(OC)c1C2=O
active: [1] 30.9 µM | [2] 37.3 µM | [5] 20 µM
inactive: [3] | [4] | [6]

CCCCC(CC)C(=O)OCCOCCOCCOCCOC(=O)C(CC)CCCC (centres undefined)
active: [1] 25.2 µM | [2] 28.4 µM | [3] 0.016 µM | [5] 0.016 µM
inactive: [4] | [6]

CC1=NN(c2ccccc2)C(=O)C1
active: [3] 3.91 µM
inactive: [1] | [2] | [4] | [5] | [6]

COCN(COC)c1nc(N(COC)COC)nc(N(COC)COC)n1
inactive: [1] | [2] | [3] | [4] | [5] | [6]

OCCN1CN(CCO)CN(CCO)C1
inactive: [4] | [6]
active: [1] 29.2 µM | [2] 38.2 µM | [3] 33.6 µM | [5] 34.1 µM

CN(CCO)S(=O)(=O)C(F)(F)C(F)(F)C(F)(F)C(F)(F)C(F)(F)C(F)(F)C(F)(F)C(F)(F)F
inactive: [1] | [2] | [3] | [4] | [5] | [6]

C=COC(=O)C(C)(C)CCCCCC
inactive: [1] | [2] | [3] | [4] | [5]
active: [6] 31 µM

CN(C)c1ccc(C(=C2C=CC(=[N+](C)C)C=C2)c2ccccc2)cc1
active: [1] 0.227 µM | [2] 0.248 µM | [3] 1.13 µM | [4] 0.28 µM | [5] 0.805 µM | [6] 0.0764 µM

O=C(NCc1ncc(C(F)(F)F)cc1Cl)c1c(Cl)cccc1Cl
active: [1] 9.52 µM | [2] 20 µM | [3] 20 µM | [4] 15.5 µM | [5] 20 µM
inactive: [6]

NC(=NCCCCCCN=C(N)/N=C(\N)Nc1ccc(Cl)cc1)/N=C(\N)Nc1ccc(Cl)cc1
active: [1] 2.87 µM | [2] 9.19 µM | [3] 8.83 µM | [4] 4.09 µM | [5] 8.79 µM | [6] 4.99 µM

Cc1ccc(C(=O)c2ccccc2)cc1
inactive: [1] | [2] | [3] | [4] | [5]
active: [6] 31.4 µM

Cc1cccc2c1ccc1ccccc12
inactive: [2] | [4] | [5] | [6]
active: [1] 26.6 µM | [3] 0.157 µM

C=CC(C)(CCC=C(C)C)OC(C)=O (centres undefined)
inactive: [1] | [2] | [3] | [4] | [5] | [6]

CCOC(=O)CN[C@@H](C(=O)N1CC[C@H]1C(=O)NCc1ccc(/C(N)=N/O)cc1)C1CCCCC1
inactive: [1] | [2] | [3] | [4] | [5] | [6]

O=P(O)(O)CCC(F)(F)C(F)(F)C(F)(F)C(F)(F)C(F)(F)C(F)(F)F
inactive: [1] | [2] | [3] | [4] | [5] | [6]

COc1cc(OC)nc(NC(=O)NS(=O)(=O)Nc2ccccc2C(=O)N(C)C)n1
inactive: [1] | [2] | [3] | [4] | [5] | [6]

CC(C)(C)c1ccc(O)c(O)c1
active: [1] 31.4 µM | [2] 29.1 µM | [3] 25.3 µM | [4] 16.5 µM | [5] 31.5 µM | [6] 31.5 µM

C=CC(=O)OCCC(F)(F)C(F)(F)C(F)(F)C(F)(F)C(F)(F)C(F)(F)C(F)(F)C(F)(F)F
inactive: [1] | [2] | [3] | [4] | [5] | [6]
